# Values without a mark were called inactive.
# What was measured:
# Assay in all cases: log2 ratio of Biotin-Ahx-Ub-VS probe labelling (fragment/DMSO); higher = less target engagement (more negative = stronger competition), active = hit call of the paper (q ≤ 0.05, log2 ratio ≤ -1)
# Conditions in all cases: compound concentration: 200 uM; treatment time: 3 h
# [1] = target: USP16 (UniProt Q9Y5T5)
# Procedure, shortened: (§1)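 Global-median-normalised Spectronaut label-free quantities were compared by unpaired t-test, and values are average log2 ratios of fragment over vehicle. Only proteins with ≥2 unique peptides were used. HEK293T lysate (495 µg per sample) was treated in triplicate with fragment at 200 µM or vehicle for 3 h and then with Biotin-Ahx-Ub-VS at 0.5 µM final for 1 h. Labelled DUBs were then NeutrAvidin-enriched, digested with LysC and trypsin, and run by diaPASEF LC-MS/MS.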
# [2] = target: T1, USP19 (UniProt O94966)
# T1 sequence (whole entry): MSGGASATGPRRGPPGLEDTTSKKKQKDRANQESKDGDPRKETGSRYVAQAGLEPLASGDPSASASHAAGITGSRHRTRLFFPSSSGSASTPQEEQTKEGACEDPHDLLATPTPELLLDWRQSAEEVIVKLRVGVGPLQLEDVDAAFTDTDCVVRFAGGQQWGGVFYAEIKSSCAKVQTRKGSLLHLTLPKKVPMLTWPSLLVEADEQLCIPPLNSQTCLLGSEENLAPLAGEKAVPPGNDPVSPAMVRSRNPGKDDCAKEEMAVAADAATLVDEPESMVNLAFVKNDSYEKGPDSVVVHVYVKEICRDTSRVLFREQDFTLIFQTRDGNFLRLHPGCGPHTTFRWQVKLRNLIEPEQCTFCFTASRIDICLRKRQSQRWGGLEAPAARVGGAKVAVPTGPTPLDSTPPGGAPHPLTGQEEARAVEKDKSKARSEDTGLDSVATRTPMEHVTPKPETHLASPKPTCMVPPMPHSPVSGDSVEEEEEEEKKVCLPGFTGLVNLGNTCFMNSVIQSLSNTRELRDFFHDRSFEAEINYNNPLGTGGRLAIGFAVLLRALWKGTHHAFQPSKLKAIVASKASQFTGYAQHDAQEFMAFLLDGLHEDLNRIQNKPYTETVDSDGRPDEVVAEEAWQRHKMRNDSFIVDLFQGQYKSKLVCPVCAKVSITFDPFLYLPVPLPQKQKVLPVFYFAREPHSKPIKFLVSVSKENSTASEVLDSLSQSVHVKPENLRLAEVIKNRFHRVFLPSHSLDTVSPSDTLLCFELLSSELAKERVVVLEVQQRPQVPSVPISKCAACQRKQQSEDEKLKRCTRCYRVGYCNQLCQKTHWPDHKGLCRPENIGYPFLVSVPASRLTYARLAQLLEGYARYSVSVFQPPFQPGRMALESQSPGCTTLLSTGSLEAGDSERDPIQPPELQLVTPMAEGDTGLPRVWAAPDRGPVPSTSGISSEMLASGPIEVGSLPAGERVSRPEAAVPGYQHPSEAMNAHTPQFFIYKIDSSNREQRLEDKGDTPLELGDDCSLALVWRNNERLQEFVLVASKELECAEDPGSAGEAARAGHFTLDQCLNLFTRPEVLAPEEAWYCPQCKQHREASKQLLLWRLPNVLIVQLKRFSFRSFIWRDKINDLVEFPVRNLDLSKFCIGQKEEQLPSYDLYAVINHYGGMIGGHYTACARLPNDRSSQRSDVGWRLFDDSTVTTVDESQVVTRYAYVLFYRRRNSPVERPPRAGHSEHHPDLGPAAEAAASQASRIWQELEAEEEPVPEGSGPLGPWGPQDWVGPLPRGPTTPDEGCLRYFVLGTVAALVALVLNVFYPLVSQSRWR
# Procedure, shortened: as §1
# [3] = target: USP24 (UniProt Q9UPU5)
# USP24, sequence (Q9UPU5 whole entry): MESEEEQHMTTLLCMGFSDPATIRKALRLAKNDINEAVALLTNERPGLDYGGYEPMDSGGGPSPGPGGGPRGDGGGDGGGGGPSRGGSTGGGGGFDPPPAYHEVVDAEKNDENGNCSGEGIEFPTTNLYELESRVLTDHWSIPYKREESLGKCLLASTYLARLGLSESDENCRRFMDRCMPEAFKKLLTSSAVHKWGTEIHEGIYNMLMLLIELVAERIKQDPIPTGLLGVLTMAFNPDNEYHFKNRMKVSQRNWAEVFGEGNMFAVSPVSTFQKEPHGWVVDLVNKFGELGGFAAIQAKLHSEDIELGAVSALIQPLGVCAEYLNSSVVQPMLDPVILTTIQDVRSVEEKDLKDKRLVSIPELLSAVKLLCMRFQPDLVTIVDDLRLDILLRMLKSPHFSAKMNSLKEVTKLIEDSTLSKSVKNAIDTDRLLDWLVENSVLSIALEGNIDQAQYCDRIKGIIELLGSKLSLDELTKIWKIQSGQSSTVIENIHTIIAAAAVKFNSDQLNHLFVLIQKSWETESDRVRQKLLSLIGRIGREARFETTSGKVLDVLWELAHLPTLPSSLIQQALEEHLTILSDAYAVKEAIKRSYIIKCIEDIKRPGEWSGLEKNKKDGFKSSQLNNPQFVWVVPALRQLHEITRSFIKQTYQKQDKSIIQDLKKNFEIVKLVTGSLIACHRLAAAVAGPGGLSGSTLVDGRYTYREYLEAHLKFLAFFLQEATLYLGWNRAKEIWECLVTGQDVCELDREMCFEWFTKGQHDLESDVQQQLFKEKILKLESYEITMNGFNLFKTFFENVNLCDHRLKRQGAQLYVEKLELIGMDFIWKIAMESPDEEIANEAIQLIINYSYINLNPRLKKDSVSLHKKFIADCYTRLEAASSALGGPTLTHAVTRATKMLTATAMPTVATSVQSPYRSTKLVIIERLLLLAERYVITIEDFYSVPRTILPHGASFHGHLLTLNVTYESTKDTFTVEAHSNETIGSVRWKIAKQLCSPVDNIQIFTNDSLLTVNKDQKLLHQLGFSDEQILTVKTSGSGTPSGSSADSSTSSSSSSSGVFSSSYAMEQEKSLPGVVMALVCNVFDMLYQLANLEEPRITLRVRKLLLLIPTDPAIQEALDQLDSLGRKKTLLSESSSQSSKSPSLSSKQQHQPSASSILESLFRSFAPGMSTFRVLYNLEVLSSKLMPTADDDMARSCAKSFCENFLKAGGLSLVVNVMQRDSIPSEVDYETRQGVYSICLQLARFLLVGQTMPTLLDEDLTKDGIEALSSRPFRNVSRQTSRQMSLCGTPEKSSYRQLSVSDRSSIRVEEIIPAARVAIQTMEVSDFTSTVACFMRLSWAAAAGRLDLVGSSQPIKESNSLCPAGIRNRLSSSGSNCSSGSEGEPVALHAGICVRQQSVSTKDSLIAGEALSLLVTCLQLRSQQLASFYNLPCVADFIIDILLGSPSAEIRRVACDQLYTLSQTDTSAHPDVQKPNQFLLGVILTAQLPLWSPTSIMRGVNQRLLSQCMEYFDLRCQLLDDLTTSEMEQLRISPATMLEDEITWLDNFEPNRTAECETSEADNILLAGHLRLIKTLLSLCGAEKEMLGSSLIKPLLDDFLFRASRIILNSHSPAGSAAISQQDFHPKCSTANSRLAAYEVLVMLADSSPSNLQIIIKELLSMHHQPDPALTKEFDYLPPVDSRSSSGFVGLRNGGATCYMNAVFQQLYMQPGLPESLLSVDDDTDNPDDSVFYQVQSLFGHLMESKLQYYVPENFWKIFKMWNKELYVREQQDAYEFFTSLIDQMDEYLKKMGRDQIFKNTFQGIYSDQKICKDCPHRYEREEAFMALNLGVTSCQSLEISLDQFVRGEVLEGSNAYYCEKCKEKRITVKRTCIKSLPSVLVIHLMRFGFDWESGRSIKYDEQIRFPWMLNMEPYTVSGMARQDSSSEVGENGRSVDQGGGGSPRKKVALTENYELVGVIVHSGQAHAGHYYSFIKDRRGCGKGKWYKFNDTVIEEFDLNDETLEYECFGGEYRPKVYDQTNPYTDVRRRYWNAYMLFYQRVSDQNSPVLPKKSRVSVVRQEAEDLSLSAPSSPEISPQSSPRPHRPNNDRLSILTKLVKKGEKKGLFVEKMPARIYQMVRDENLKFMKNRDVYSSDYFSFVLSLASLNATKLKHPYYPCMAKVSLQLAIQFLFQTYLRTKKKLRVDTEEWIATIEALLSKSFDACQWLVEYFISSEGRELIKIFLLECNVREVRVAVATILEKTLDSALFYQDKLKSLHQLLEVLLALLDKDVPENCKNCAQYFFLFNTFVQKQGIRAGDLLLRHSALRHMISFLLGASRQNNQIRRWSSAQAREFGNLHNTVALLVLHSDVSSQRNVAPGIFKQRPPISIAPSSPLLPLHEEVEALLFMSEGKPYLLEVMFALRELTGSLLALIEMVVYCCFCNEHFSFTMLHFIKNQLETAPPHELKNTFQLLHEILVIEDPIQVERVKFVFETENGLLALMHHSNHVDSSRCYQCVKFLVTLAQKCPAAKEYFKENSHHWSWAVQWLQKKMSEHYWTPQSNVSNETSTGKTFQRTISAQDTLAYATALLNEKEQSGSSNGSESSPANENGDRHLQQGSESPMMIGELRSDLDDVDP
# Procedure, shortened: as §1
# [4] = target: T2, USP25 (UniProt Q9UHP3)
# T2 sequence (whole entry): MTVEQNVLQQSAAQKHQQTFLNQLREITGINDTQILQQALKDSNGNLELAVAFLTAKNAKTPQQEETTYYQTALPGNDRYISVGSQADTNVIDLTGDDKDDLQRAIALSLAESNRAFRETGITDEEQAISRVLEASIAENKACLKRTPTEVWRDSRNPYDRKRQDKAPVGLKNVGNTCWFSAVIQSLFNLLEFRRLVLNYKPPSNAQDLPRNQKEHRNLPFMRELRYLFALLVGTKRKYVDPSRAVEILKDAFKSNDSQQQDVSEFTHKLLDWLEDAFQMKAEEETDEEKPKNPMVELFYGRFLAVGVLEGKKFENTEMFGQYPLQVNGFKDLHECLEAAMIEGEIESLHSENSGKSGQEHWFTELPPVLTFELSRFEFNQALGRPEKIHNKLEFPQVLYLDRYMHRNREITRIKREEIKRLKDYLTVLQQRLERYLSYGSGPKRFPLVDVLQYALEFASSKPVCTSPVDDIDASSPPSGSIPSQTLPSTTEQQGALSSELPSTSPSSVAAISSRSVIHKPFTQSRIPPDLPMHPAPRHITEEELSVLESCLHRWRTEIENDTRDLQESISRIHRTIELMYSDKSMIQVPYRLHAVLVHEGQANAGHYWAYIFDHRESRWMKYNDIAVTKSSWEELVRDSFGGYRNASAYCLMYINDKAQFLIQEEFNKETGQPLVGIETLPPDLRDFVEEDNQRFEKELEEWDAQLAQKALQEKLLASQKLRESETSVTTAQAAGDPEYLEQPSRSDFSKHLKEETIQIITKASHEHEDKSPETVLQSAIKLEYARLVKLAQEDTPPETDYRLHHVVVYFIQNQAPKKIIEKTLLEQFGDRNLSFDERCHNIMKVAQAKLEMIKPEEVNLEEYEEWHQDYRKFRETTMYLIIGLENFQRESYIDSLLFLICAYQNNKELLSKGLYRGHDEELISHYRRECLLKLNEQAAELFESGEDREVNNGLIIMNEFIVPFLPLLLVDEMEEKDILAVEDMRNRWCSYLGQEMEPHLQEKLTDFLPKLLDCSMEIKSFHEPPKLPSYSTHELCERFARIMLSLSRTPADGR
# Procedure, shortened: as §1
# [5] = target: T3, USP28 (UniProt Q96RU2)
# T3 sequence (whole entry): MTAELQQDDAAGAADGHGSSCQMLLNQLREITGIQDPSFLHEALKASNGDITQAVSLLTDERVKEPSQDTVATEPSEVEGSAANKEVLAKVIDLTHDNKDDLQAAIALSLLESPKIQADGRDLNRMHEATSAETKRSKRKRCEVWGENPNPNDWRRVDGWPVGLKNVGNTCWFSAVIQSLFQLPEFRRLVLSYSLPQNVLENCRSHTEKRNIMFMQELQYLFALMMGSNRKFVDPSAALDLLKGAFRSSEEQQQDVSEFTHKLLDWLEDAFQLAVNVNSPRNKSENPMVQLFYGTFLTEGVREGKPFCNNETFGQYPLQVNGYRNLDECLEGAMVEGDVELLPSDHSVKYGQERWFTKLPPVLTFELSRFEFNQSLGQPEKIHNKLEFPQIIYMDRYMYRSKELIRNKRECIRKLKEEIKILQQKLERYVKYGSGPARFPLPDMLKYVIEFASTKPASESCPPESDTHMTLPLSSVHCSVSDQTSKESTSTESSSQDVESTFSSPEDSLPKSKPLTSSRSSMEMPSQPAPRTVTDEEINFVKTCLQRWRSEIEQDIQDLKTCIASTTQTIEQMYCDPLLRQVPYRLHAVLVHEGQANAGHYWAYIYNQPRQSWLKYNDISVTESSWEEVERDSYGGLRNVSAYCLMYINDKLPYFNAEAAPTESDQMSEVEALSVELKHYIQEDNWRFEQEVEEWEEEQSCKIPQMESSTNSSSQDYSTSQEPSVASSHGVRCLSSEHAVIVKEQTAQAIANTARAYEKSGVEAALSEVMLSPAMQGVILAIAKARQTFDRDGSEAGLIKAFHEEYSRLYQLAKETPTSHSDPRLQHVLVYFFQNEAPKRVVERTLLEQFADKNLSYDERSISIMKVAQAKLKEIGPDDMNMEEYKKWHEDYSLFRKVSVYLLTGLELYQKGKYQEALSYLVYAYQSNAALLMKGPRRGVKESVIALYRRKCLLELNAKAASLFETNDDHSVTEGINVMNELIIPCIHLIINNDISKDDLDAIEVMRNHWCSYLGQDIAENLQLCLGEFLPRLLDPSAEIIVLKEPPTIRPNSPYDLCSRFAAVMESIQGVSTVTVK
# Procedure, shortened: as §1
# USP16, sequence (Q9Y5T5 whole entry, looked up, the tested form may be a part): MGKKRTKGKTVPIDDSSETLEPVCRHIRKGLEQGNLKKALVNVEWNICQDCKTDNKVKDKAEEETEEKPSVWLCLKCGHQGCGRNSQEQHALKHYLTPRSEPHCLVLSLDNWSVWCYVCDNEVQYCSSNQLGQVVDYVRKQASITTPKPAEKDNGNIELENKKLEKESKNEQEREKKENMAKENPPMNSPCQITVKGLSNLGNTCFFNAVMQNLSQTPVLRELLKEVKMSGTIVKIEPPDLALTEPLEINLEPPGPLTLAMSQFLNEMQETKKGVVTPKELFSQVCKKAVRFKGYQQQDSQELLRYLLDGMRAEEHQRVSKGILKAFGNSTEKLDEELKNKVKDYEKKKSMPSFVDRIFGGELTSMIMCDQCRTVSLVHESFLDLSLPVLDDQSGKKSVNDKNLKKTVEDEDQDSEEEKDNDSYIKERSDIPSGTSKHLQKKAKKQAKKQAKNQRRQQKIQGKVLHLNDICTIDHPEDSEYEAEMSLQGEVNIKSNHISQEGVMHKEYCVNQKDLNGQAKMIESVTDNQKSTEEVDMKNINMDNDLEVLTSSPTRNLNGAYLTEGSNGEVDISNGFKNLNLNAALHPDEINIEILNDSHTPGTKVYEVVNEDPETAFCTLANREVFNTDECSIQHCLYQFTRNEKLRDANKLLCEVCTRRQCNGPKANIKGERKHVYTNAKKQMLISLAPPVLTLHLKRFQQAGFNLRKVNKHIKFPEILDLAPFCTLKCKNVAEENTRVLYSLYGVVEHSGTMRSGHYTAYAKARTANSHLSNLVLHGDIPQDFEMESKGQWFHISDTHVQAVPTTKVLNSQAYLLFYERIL
smiles,measurement,setting,value
CC(NC(=O)CCl)c1csc(-c2ccccc2)n1.Cl (stereo not given),log2 ratio of Biotin-Ahx-Ub-VS probe labelling,[1],-1.03 (active)
same,log2 ratio of Biotin-Ahx-Ub-VS probe labelling,[2],-0.563
same,log2 ratio of Biotin-Ahx-Ub-VS probe labelling,[3],-0.822
same,log2 ratio of Biotin-Ahx-Ub-VS probe labelling,[4],-0.638
same,log2 ratio of Biotin-Ahx-Ub-VS probe labelling,[5],-1.79 (active)
